Out of some 310,000 compounds screened, about 2,200 (0.71%) showed an effect of 50% or more. The effect is printed as a negative number. The sample as a whole holds a higher share of strong results than the screen did.

We go through 88 compounds from PMC4336329 (PLoS ONE, 2015).

Sequence of human ether-à-go-go-related gene (hERG) potassium channel (Q12809 whole entry, looked up): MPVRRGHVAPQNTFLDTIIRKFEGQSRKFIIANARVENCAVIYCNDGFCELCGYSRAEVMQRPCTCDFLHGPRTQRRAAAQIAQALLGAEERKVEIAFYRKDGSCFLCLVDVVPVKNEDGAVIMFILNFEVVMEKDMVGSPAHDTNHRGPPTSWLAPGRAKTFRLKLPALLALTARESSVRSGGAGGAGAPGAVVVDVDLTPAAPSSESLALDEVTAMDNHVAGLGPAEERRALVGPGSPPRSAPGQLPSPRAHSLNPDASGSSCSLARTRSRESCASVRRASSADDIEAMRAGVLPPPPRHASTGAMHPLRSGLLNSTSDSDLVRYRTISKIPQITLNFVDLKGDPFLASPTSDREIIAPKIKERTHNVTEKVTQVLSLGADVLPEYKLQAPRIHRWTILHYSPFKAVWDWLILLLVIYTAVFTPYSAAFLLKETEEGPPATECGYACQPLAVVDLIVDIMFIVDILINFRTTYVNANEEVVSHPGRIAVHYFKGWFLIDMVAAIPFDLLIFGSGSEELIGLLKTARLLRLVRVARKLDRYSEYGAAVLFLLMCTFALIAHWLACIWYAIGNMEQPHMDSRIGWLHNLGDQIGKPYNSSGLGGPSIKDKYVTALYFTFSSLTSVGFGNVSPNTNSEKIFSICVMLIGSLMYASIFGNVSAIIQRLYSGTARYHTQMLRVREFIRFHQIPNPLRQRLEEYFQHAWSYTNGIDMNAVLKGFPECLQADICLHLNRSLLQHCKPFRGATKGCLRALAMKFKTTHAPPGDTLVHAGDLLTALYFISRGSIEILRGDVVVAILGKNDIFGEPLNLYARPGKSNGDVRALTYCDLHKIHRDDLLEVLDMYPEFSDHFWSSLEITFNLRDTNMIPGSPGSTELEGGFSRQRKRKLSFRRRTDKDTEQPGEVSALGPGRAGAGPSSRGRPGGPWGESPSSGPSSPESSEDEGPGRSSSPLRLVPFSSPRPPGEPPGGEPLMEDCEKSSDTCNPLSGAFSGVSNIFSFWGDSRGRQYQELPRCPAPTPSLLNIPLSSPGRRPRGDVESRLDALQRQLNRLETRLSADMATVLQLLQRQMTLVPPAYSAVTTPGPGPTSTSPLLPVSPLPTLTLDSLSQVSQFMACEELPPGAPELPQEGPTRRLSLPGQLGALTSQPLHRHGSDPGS

This experiment concerns the target human ether-à-go-go-related gene (hERG) potassium channel (human, UniProt Q12809). Briefly: primary screen, population patch clamp on CHO cells stably expressing hERG; higher = less effect of the substance.
As to `COc1cccc(-n2c(SCC(=O)NC(C)(C)C)nnc2-c2ccoc2C)c1`, the “hERG current change (%, negative = inhibition) at 1uM” value is given as -3.46%.
In the case of `O=C(CC1C(=O)NCCN1Cc1ccc(Cl)c(F)c1)NC1CCC1` (stereo not shown), the “hERG current change (%, negative = inhibition) at 1uM” value turned out to be 14%.
With `O=C(O)C1C2C=CC(C2)C1C(=O)NCc1ccoc1` (stereo not shown), the “hERG current change (%, negative = inhibition) at 1uM” value is given as 14.3%.
With `Cc1cc(N2CCOCC2)n2cc(-c3ccc(F)cc3)nc2n1`, the “hERG current change (%, negative = inhibition) at 1uM” value was -34.9%.
For `Cc1cc(N)n(-c2cc(C)c3ccccc3n2)n1`, the “hERG current change (%, negative = inhibition) at 1uM” value stood at 9.59%.
Regarding `CCCN1C2=NCCN2c2ccccc21.Cl`, the “hERG current change (%, negative = inhibition) at 1uM” value is listed as 0.0662%.
In the case of `O=C(c1ccc(CNc2c(N3CCCC3)c(=O)c2=O)cc1)N1CCc2ccccc2C1`, the “hERG current change (%, negative = inhibition) at 1uM” value was determined as -3.76%.
In the case of `COc1ccc(CN(C(=O)CN2C(=O)c3ccccc3S2(=O)=O)C(C(=O)NCC2CCCO2)c2ccncc2)cc1` (stereo not shown), the “hERG current change (%, negative = inhibition) at 1uM” value came out at 0.0687%.
With `Nc1nc(SCC(=O)c2cccc([N+](=O)[O-])c2)n[nH]1`, the “hERG current change (%, negative = inhibition) at 1uM” value is given as 5.93%.
With `O=C(O)CCc1ccc(-c2ccccc2)n1-c1cccc(C(=O)O)c1`, the “hERG current change (%, negative = inhibition) at 1uM” value stood at 15.2%.
Regarding `CCN1CCN(C(=O)/C=C/c2ccc(C)cc2)CC1`, the “hERG current change (%, negative = inhibition) at 1uM” value was 4.54%.
Turning to `CC(=O)OC1C(N2CCCCC2)c2c(ccc(/C=C/C(=O)N3CCCCC3)c2O)OC1(C)C` (stereo not shown), the “hERG current change (%, negative = inhibition) at 1uM” value stood at 8.42%.
Regarding `O=C(Nc1cccc(NC(=O)c2ccc(Cl)cc2)n1)c1ccc(Cl)cc1`, the “hERG current change (%, negative = inhibition) at 1uM” value was determined as 14.3%.
As for `CC(OC(=O)CC1CCCCC1)C(=O)Nc1cccc(C#N)c1` (stereo not shown), the figure is 6.92%; as for `COc1ccc(C(=O)NCCN2CCN(C(=O)c3ccc(OC)c(OC)c3)CC2)cc1OC`, 13.2%.
Consider `CCCCCOc1ccc(/C=C/c2c([N+](=O)[O-])c(=O)n(C)c(=O)n2C)cc1`, for which the “hERG current change (%, negative = inhibition) at 1uM” value is reported as 12.2%.
For `COc1ccc(OC)c(NC(=O)CSc2nnc(CNC(=O)COc3ccc(Cl)cc3)o2)c1`, the “hERG current change (%, negative = inhibition) at 1uM” value amounted to 2.4%.
For the compound `COc1ccc(-c2coc3c(CN4CCCCC4C)c(O)ccc3c2=O)cc1` (stereo not shown), the “hERG current change (%, negative = inhibition) at 1uM” value amounted to 7.15%.
On to `OC1CCCN(Cc2cccc3ccccc23)C1` (stereo not shown), for which the “hERG current change (%, negative = inhibition) at 1uM” value is listed as 14.7%.
Regarding `C=C(C)CNC(=O)c1ccc(OC2CCN(S(=O)(=O)N(C)C)CC2)cc1`, the “hERG current change (%, negative = inhibition) at 1uM” value stood at 13.2%.
As for `CC1=C(C(=O)Nc2ccccc2F)C(c2ccsc2)C2=C(CC(C)(C)CC2=O)N1` (stereo not shown), the “hERG current change (%, negative = inhibition) at 1uM” value is 1.33%.
To `CN(C)CCNc1nc2c(c(=O)[nH]c(=O)n2C)n1CC(O)COc1ccc(Cl)cc1` (stereo not shown) belongs 5.04%; to `Cc1cc(-c2nn(-c3ccccc3F)cc2CN2CCN(c3ccncc3)CC2)c(C)s1`, -69.3%.
As for `CC(=O)c1ccc(N2CCN(S(=O)(=O)c3csc(C(N)=O)c3)CC2)cc1`, the figure is -14.2%; as for `COc1cc(C(=O)N2CCN(C/C=C/c3ccccc3)CC2)cc(OC)c1OC`, -2.2%; as for `Cc1c(C(=O)O)c(-c2ccccc2)nn1-c1ccccc1`, 10.8%.
To `CCOc1ccc(NC(=O)COc2ccc3c(c2)OCO3)cc1` belongs 7.57%; to `O=C(C[n+]1cccc2ccccc21)c1ccc([N+](=O)[O-])cc1.[Br-]`, -53.8%.
In the case of `CCCCC(=O)O[C@]1(C(=O)CO)CC[C@H]2[C@@H]3CCC4=CC(=O)CC[C@]4(C)[C@H]3[C@@H](O)C[C@@]21C`, the “hERG current change (%, negative = inhibition) at 1uM” value is recorded as 11.4%.
For `CC(C)CNS(=O)(=O)c1ccc(CCC(=O)N2CCN(c3ccc(F)cc3)CC2)cc1`, the “hERG current change (%, negative = inhibition) at 1uM” value stood at -9.44%.
To `O=C(NC1CCN(Cc2cccc([N+](=O)[O-])c2)CC1)c1ccccc1` belongs -3.19%; to `CCc1ccc2oc(-c3cc(N)ccc3Cl)nc2c1`, 12%.
As for `OCC1(Cc2ccccc2F)CCCN(CCc2ccccc2)C1` (stereo not shown), the “hERG current change (%, negative = inhibition) at 1uM” value is on record as -30.5%.
To `O=c1c2c(nc3n1CCS3)c1cc(F)ccc1n2Cc1cc(=O)n2cc(Cl)ccc2n1` belongs 10.3%; to `COc1ccc(N2CCN(C(=O)c3ccc4c(=O)n(Cc5ccc6c(c5)OCO6)c(=O)[nH]c4c3)CC2)cc1`, 25%; to `Nc1nc(CN2CCN(c3ccccc3F)CC2)nc(Nc2ccc3c(c2)OCCO3)n1`, -38%.
As for `CC1CCN(CCc2nc3cc(NS(=O)(=O)c4ccc(F)cc4)ccc3n2C)CC1`, the figure is -54.8%; as for `COc1ccc(S(=O)(=O)N2CCN(C)CC2)c2ccccc12`, 9.59%.
For `CCOc1ccc(CN2CCN(CCCn3cccn3)CC2CCO)cc1` (stereo not shown), the “hERG current change (%, negative = inhibition) at 1uM” value is on record as -83%.
Take `Cc1ccc(C(=O)N/C(=C\c2ccccc2)C(=O)NCCCn2ccnc2)cc1`: the “hERG current change (%, negative = inhibition) at 1uM” value is -87%.
To `COC(=O)c1ccc(CN2CCC(CO)(CCOc3ccccc3)CC2)cc1` belongs -81.7%.
As to `COc1cc2c(cc1OC)CN(CC(=O)Nc1ccccc1C(=O)NC1CC1)CC2`, the “hERG current change (%, negative = inhibition) at 1uM” value amounted to -6.04%.
Consider `CCOC(=O)C1(CCOc2ccccc2)CCN(Cc2cc(OC)cc(OC)c2)CC1`, for which the “hERG current change (%, negative = inhibition) at 1uM” value is given as -61.5%.
`CCc1nnc(NC(=O)c2ccc(-c3ccccc3F)o2)s1`: the “hERG current change (%, negative = inhibition) at 1uM” value came out at 11.7%.
In the case of `Cc1cc(C)c(CN2CCC(n3nccc3NC(=O)C3CCCC3)CC2)cc1C`, the “hERG current change (%, negative = inhibition) at 1uM” value is listed as -26.4%.
Regarding `CCOc1ccc(CNCCc2ccc3c(c2)OCO3)cc1`, the “hERG current change (%, negative = inhibition) at 1uM” value is recorded as -52.6%.
As for `CCCCN(CC)CCNC(=O)c1cc2c(=O)[nH]c3ccccc3c2n1C`, the figure is 11.5%; as for `CCOc1ccc(NC(=O)CNC(=O)c2ccc(OC)c(OC)c2)cc1`, 5.55%; as for `O=C(COc1ccc2ccccc2c1)N1CCN(C2CCN(Cc3ccccc3)CC2)CC1`, -69.6%.
Regarding `Cc1ccccc1OCC(=O)Nc1ccccc1C(=O)NC1CC1`, the “hERG current change (%, negative = inhibition) at 1uM” value is 8.41%.
Consider `O=C(Nc1ccnn1C1CCN(Cc2ccccc2)CC1)c1ccccc1Cl`, for which the “hERG current change (%, negative = inhibition) at 1uM” value is recorded as -53.1%.
Take `Cc1ccc(C)c(CSC2=NCCN2S(=O)(=O)c2ccccc2)c1`: the “hERG current change (%, negative = inhibition) at 1uM” value stood at 7.31%.
As to `CN1CCCN(CC(O)COCc2cccs2)CC1` (stereo not shown), the “hERG current change (%, negative = inhibition) at 1uM” value was 5.43%.
In the case of `COc1ccc(-c2nsc(SCC(=O)Nc3cc(C)on3)n2)cc1`, the “hERG current change (%, negative = inhibition) at 1uM” value amounted to 11.9%.
As for `C=C(C)COc1ccc(-c2nc(N)ncc2Oc2ccc(OC)cc2)c(O)c1`, the figure is -5.45%; as for `CC[n+]1c(/C=C/C=C/c2ccc(N(C)C)cc2)sc2ccccc21.[O-][Cl+3]([O-])([O-])[O-]`, -29%; as for `CCOC(=O)Cc1csc(NC(=O)c2ccc(OC)c(OC)c2)n1.Cl`, -6.29%.
`Cc1nc(-c2ccc(C(=O)N3CCCC3)cc2)cs1`: the “hERG current change (%, negative = inhibition) at 1uM” value is reported as 9.11%.
For `COc1ccc(CNC(=O)CSc2nnc3c(n2)[nH]c2ccc(OC)cc23)cc1`, the “hERG current change (%, negative = inhibition) at 1uM” value worked out at 11.1%.
Turning to `COc1ccc(C(=O)NC2CC2)cc1OC1CCN(Cc2ccc(F)cc2F)CC1`, the “hERG current change (%, negative = inhibition) at 1uM” value is -75.1%.
Consider `CN(C)CCCN(C(=O)COc1ccccc1)c1nc2c(F)cccc2s1.Cl`, for which the “hERG current change (%, negative = inhibition) at 1uM” value is -55.8%.
Consider `C(=C\CSc1nnnn1-c1ccccc1)/CSc1nnnn1-c1ccccc1`, for which the “hERG current change (%, negative = inhibition) at 1uM” value is reported as 0.568%.
On to `CC(=O)N1CCC2(CC1)CC(=O)c1cc(Cl)ccc1O2`, for which the “hERG current change (%, negative = inhibition) at 1uM” value was -7.88%.
To `CCCC(=O)N1CCCC(C(=O)c2cccc(OC(C)C)c2)C1` (stereo not shown) belongs 9.81%.
For `O=C(Nc1ccc2c(c1)OCO2)c1cnccn1`, the “hERG current change (%, negative = inhibition) at 1uM” value was 8.63%.
With `COc1ccc(CC2(CO)CCN(Cc3ccncc3)CC2)cc1`, the “hERG current change (%, negative = inhibition) at 1uM” value was 7.36%.
Regarding `CCOC(=O)c1cnc2c(OC)cccc2c1Oc1ccccc1`, the “hERG current change (%, negative = inhibition) at 1uM” value stood at 11%.
Turning to `C/C(=N\NC(=O)c1cccc(Br)c1)c1cccc(NC(=O)c2ccc(C)o2)c1`, the “hERG current change (%, negative = inhibition) at 1uM” value is 2.01%.
`CN1C2C=C(N(C(=O)c3ccc(Cl)cc3)c3ccccc3)CC1CC2.Cl` (stereo not shown): the “hERG current change (%, negative = inhibition) at 1uM” value is -69.8%.
In the case of `CCOC(=O)Cc1nnc(NC(=O)c2ccco2)s1`, the “hERG current change (%, negative = inhibition) at 1uM” value is on record as 5.45%.
For `COC(=O)C1CCN(C(=O)/C=C/c2ccccc2)CC1`, the “hERG current change (%, negative = inhibition) at 1uM” value is recorded as 11.1%.
As for `O=C(CN1CCN(S(=O)(=O)c2ccc(F)c(F)c2)CC1)Nc1ccccc1C(=O)NC1CC1`, the “hERG current change (%, negative = inhibition) at 1uM” value was -23.7%.
Consider `COCCCN1C(=O)C(=O)/C(=C(/O)c2ccc(S(=O)(=O)N3CCOCC3)cc2)C1c1ccc(F)cc1` (stereo not shown), for which the “hERG current change (%, negative = inhibition) at 1uM” value is recorded as 6.04%.
To `COc1ccc(C(=O)C2CCCN(Cc3ccccn3)C2)c(OC)c1` (stereo not shown) belongs -3.83%; to `COc1ccc(CCNC2CC(=O)N(CCc3ccc(OC)c(OC)c3)C2=O)cc1` (stereo not shown), 7.42%.
For `CCOc1ccc(CN2CCN(Cc3[nH]c4ccc(OC)cc4c3C)CC2CCO)cc1` (stereo not shown), the “hERG current change (%, negative = inhibition) at 1uM” value was -76.9%.
As for `CCCCCCCCCCCCOC1OC(CO)C(O)C(O)C1NC(C)=O` (stereo not shown), the “hERG current change (%, negative = inhibition) at 1uM” value is recorded as 4.7%.
With `COC(=O)c1cc2sc(Cl)cc2n1CC(=O)Nc1ccc(OC)c(OC)c1OC`, the “hERG current change (%, negative = inhibition) at 1uM” value is reported as -58.5%.
With `COc1ccc(C(=O)NC2CC3CCCC(C2)N3CC(C)C)cc1OC` (stereo not shown), the “hERG current change (%, negative = inhibition) at 1uM” value is given as 8.35%.
Consider `COC(=O)c1c(C)[nH]c(C(=O)C(C)OC(=O)C2CC2)c1C` (stereo not shown), for which the “hERG current change (%, negative = inhibition) at 1uM” value stood at 10%.
Consider `O=C(Oc1ccccc1O)c1cccc2ccccc12`, for which the “hERG current change (%, negative = inhibition) at 1uM” value stood at 6.76%.
Take `O=C(NC1CCN(Cc2ccccc2Cl)CC1)c1ccccc1`: the “hERG current change (%, negative = inhibition) at 1uM” value came out at 10%.
As for `COc1cc2ccccc2cc1C(=O)N1CC(C)CC(C)C1` (stereo not shown), the “hERG current change (%, negative = inhibition) at 1uM” value is listed as -3.89%.
`COc1cc(NC(=O)C(C)Oc2ccccc2)c(OC)cc1NC(=O)c1ccccc1` (stereo not shown): the “hERG current change (%, negative = inhibition) at 1uM” value amounted to 13.2%.
With `O=C(O)C(=O)O.OCCN1CCN(CC(O)COC(c2ccc(F)cc2)c2ccc(F)cc2)CC1` (stereo not shown), the “hERG current change (%, negative = inhibition) at 1uM” value is on record as -20.2%.
To `Cl.OC(COc1ccc(Cl)cc1)CN1CCC(Cc2ccccc2)CC1` (stereo not shown) belongs -89.6%; to `CCOC(=O)N1CCN(C(=O)/C(=C/c2ccc(OC)cc2)NC(=O)c2ccccc2)CC1`, -27.1%.
In the case of `Cc1nc(N)nc(SCc2ccc([N+](=O)[O-])cc2)c1N`, the “hERG current change (%, negative = inhibition) at 1uM” value is -70.8%.
